This is an account of results in PubChem BioAssay (NCI).

This is part of a sample that, as a whole, favours compounds with a hit. Of some 83,000 tested, about 20% had one in any assay.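 Treatment: one concentration, 48 hours, 96-well format. Scoring: percent growth, with anything below 10 considered active.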 A number with no mark means an inactive call. Activity calls are given as the source filed them.

The subject of this experiment is MCF7 breast. Briefly: NCI-60 one-dose screen, 48 h (100 = growth as untreated, 0 = no growth, -100 = all killed). The following applies: 10 µM unless noted. On the procedure: Growth inhibition of the MCF7 human tumor cell line is measured as a screen for anti-cancer activity. Cells are grown in 96 well plates and exposed to the test compound for 48 hours. Compounds are tested at a single concentration, which is 10^-5 M for most compounds. The reported endpoint is percent growth (GI% or GIPRCNT), where numbers from 0 - 100% represent growth inhibition, and numbers from -100% - 0 represent cell death. For example, a value of 40 represents 60% growth inhibition. A value of 0 means no net growth occurred over the course of the experiment. A value of -40 indicates 40% of cells at the beginning of the experiment died by the end of the experiment. A value of -100 means all cells are dead at the end of the experiment.
NCI-60 Human Tumor Cell Lines Screen was performed using the standard one-dose NCI protocol, which is described in more detail at https://dtp.cancer.gov/discovery_development/nci-60/default.htm.
Compounds with GIPRCNT values below 10 were considered active. Activity score was based on GIPRCNT using the following formula: […]
Score is 0 for GIPRCNT values of 100 or above, 50 for GIPRCNT values of 0, and 100 for GIPRCNT values of -100.
Consider `O=C(O/C(=C/c1ccccc1)C(F)(F)F)c1ccccc1`, for which the growth is 102%. As for `COc1cc(C2CC(c3ccc(Cl)cc3)=NN2C(C)=O)ccc1Oc1nc2c(c(=O)n(C)c(=O)n2C)n1C` (stereo not given), the growth was 70.2%. As for `C=CCOc1ccc2c(C)cc(=O)oc2c1`, the figure is 98.2%; as for `Cn1cnc([N+](=O)[O-])c1S(=O)(=O)Oc1cccc2ccccc12`, 44.8%.

As for `O=C1N(Cc2ccccc2Cl)c2ccccc2C12NN=C(c1ccccc1)S2` (stereo not given), the growth was 53.5%.

`CCN(CC)CCCC(C)Nc1c(-c2ccccc2)cnc2cc(Cl)ccc12` (stereo not given): the growth is 59.1%.

Consider `Cc1cc(Nc2c3ccccc3nc3ccccc23)ccc1NS(C)(=O)=O`, for which the growth is 27.4%. For the compound `O=C(N/N=C/c1ccc([N+](=O)[O-])o1)c1ccc(O)cc1`, the growth is 26.1%. Consider `CN1C(=O)N(C)C2C1NN=c1s/c(=C\c3ccc(C(F)(F)F)cc3)c(=O)n12` (stereo not given), for which the growth is 12%. Regarding `COc1cc(-c2nn(C(=O)NCCN3CCN(C)CC3)cc2-c2ccncc2)ccc1Cl`, the growth was 76.5%. The figure for `C=C1C[C@@]2(C)C(CC[C@]3(C)C2CC=C2C4CC(C)(C)C[C@@H](OC(=O)/C(C)=C\C)[C@]4(C(=O)O)CC[C@]23C)C(C)(C)C1=O` (stereo not given in full) is 8.17% (active).

Consider `C=C1C(=O)O[C@H]2[C@H]1CC/C(COC(=O)NCc1ccc(Cn3c(=O)sn(CCCl)c3=O)cc1)=C\CC[C@@]1(C)O[C@@H]21`, for which the growth was 31.7%.

For the compound `COc1ccc(Nc2nc(N)nc3c(=O)[nH]ccc23)cc1`, the growth is 79.7%. As for `CC1CCCN(CCCCOc2ccc(-c3ccc(C#N)cc3)cc2)C1` (stereo not given), the figure is 86.4%; as for `CCOC(=O)CCN(CCC(=O)OCC)c1ccccc1`, 101%; as for `O=C(Nc1ccc(Br)cc1)c1ccc(Cl)c(Cl)c1`, 20.1%.

Consider `CCCCCCCCCCCCCC1=NC(C)(C)CN1C(C)C`, for which the growth was -41.3% (active).

Take `CCN(CC)CCNC(=O)n1cc(-c2ccncc2)c(-c2ccc(Cl)c(OC)c2)n1`: the growth was 85.9%. With `COc1cc(-c2nc(-c3ccc(-c4nc5ccc(F)cc5[nH]4)cc3)no2)cc(OC)c1OC`, the growth was 41.1%. The figure for `O=C1C=CN2C(=O)CC=CC2[C@@H]1O` (stereo not given in full) is 96.5%; for `CCCCCCCC/C=C/CCCCCCCC1=NC(C)(C)CN1c1ccccc1` it is 86.3%; for `CCCCCCCCCCCCC1CCC(=O)O1` (stereo not given) it is 93.4%.

In the case of `O=c1c2cc(Br)cc(Br)c2nc(-c2ccc(Cl)cc2)n1/N=C/c1cccc(F)c1`, the growth is 52.5%. Turning to `Clc1cc(Cl)cc(-c2cnc3nonc3n2)c1`, the growth is 69.5%. Regarding `O=C1CCCN1C(O)CCN(Cc1ccccc1)Cc1ccc(Cl)cc1` (stereo not given), the growth was 94.1%. As for `COc1cccc(C2C(C#N)=C(N)Oc3cc4c(cc32)OCO4)c1` (stereo not given), the figure is 13.2%.

For the compound `CCS(=O)(=O)Nc1cccc(Nc2c3cccc(C)c3nc3c(C)cccc23)c1OC`, the growth was 11.6%. As for `c1cc(C2CCCCC2)ccc1-c1cnc2nonc2n1`, the figure is 7.11% (active); as for `COc1cc(/C=N/NC(=O)Cn2c(-c3ccc(C)o3)nc3ccccc32)ccc1OCc1ccccc1`, 76.2%; as for `C=C1C(=O)O[C@H]2[C@H]1CC/C(COC(=O)NCc1c[nH]c3ccc(OC)cc13)=C\CC[C@@]1(C)O[C@@H]21`, 5.33% (active).

Consider `O=[N+]([O-])c1ccc(N/N=C\c2ccc(O)cc2O)nc1`, for which the growth was 27.4%. The figure for `Cc1ccc(NC(=O)c2sc3nc4c(cc3c2N)C(=O)CCC4)cc1Cl` is 102%. As for `CCCCCCCCCCCC1=NC(C)(C)CN1CC(C)O` (stereo not given), the figure is 25.8%; as for `Fc1ccc(-c2cnc3nonc3n2)c(F)c1`, 85%; as for `COC(=O)C(Br)(C(=O)OC)C(Br)C(Br)C(Br)c1ccccc1` (stereo not given), 18.3%. For `CC(C)CC(=O)C(CCc1ccccn1)C(C)C` (stereo not given), the growth is 104%. The figure for `CCOC(=O)c1ccc2c(c1)nc(-c1ccc(Cl)cc1)n2-c1cc(C(C)(C)C)[nH]n1` is 9.39% (active). The figure for `O=C(/C=C/c1ccco1)c1ccccc1O` is 41.3%; for `COc1cccc(-c2cc(-c3cccs3)c(C#N)c(=O)[nH]2)c1` it is 94.2%. The figure for `COC(=O)OC1C(O[C@H]2C[C@H]3[C@@H]4CC=C5C[C@@H](O)CC[C@]5(C)[C@H]4CC[C@]3(C)[C@H]2[C@H](C)C(=O)CCC(C)C)OCC(O)C1OC1OCC(O)C(O)C1OC(=O)c1ccc(OC)cc1` (stereo not given in full) is -8.41% (active).
